This passage reports z-score and composite z-score results from PubChem BioAssay.

Assay [1] is described as follows: optical density shifts of acrAB sulA E. coli – strain DRC41, OD650, 48 h, E. coli filamentation inducer project, primary screen (AID 1152).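 Further: E. coli MC1000 strain DRC41 lacking acrAB efflux pump and sulA.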 Conditions: higher = more signal, called active from +8 up or from −8 down.
A short description of assay [2]: probe aLefty1 binding on compound microarray – biochemical, small-molecule microarray, 635/667 nm fluorescence, primary screen (AID 1153).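 Further: score merges spot fluorescence with signal-to-noise ratio from the scanned slide images.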 To be noted: higher = more signal.
Assay [3] can be described thus: plasmodial surface anion channel blockers, osmotic lysis – cell-based, P. falciparum Indochina, OD700, 1 h, primary screen (AID 1154). Conditions: P. falciparum Indochina infected RBC osmotic lysis, higher = more signal, called active from +8 up or from −8 down.
Assay [4] is described as follows: plasmodial surface anion channel blockers, osmotic lysis – cell-based, P. falciparum Indochina, OD700, 2 h, primary screen (AID 1155).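 Further: lysis reports solute entry through the parasite surface anion channel PSAC.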 Conditions: P. falciparum Indochina infected erythrocytes, higher = more signal, called active from +8 up or from −8 down.
A short description of assay [5]: changes in parasitized red cell lysis, either direction – P. falciparum Indochina, OD700, 3 h, PSAC antagonist project, primary screen (AID 1156). Conditions: P. falciparum-infected erythrocytes, osmotic lysis, higher = more signal, called active from +8 up or from −8 down.
The nature of assay [6]: plasmodial surface anion channel blockers, osmotic lysis – cell-based, P. falciparum Indochina, OD700, 18 h, primary screen (AID 1157). Conditions: P. falciparum Indochina infected erythrocytes, osmotic lysis OD700, 18 h; higher = more signal, called active from +8 up or from −8 down.
A short description of assay [7]: S6 kinase pathway phospho-S6 level changes – cell-based, A549, cytoblot, luminescence, serum-stimulated, primary screen (AID 1158).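 Further: serum-stimulated A549 lung adenocarcinoma cells; signal is phosphorylated S6 detected by cytoblot immunostaining with HRP secondary.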 To be noted: 5 h, higher = more signal.
Assay [8] concerns the target NADPH oxidase 2 (Homo sapiens) (UniProt P04839). Description: compounds shifting NOX2 Amplex Red fluorescence – cell-based, HEK293-NOX2, PMA-stimulated, NOX inhibitor project, primary screen (AID 1159). Further: test concentration not given here. To be noted: 45 min, higher = more signal, called active from +8 up or from −8 down.
Assay [9] deals with NADPH oxidase 4 (Homo sapiens) (UniProt Q9NPH5). Description: compounds shifting NOX4 Amplex Red fluorescence – cell-based, HEK293-NOX4, tetracycline-induced, NOX inhibitor project, primary screen (AID 1160). Conditions: HEK293-NOX4, Amplex Red H2O2 fluorescence, 45 min; higher = more signal, called active from +8 up or from −8 down.
Sequence of NADPH oxidase 4 (Homo sapiens) (Q9NPH5 whole entry, looked up): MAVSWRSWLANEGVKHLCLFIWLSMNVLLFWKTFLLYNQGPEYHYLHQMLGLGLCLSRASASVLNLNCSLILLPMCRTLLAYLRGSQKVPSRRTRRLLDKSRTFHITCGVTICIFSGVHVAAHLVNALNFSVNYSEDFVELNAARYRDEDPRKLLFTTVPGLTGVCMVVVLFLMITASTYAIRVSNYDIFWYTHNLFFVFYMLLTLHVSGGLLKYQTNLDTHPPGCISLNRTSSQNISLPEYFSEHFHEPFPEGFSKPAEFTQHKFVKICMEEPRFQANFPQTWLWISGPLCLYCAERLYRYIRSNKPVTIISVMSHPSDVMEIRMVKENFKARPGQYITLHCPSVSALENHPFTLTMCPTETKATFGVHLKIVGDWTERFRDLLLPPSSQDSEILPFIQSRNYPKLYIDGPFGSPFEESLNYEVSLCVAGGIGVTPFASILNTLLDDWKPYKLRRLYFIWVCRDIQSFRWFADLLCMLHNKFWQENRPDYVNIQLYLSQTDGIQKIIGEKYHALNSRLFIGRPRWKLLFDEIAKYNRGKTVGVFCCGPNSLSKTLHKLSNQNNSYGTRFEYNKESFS
In assay [10] the target is NADPH oxidase 5 (Homo sapiens) (UniProt Q96PH1). Description: compounds shifting NOX5 Amplex Red fluorescence – cell-based, HEK293-NOX5, NOX inhibitor project, primary screen (AID 1161). To be noted: HEK293-NOX5, ionomycin, 45 min, higher = more signal.
Sequence of NADPH oxidase 5 (Homo sapiens) (Q96PH1 whole entry, looked up): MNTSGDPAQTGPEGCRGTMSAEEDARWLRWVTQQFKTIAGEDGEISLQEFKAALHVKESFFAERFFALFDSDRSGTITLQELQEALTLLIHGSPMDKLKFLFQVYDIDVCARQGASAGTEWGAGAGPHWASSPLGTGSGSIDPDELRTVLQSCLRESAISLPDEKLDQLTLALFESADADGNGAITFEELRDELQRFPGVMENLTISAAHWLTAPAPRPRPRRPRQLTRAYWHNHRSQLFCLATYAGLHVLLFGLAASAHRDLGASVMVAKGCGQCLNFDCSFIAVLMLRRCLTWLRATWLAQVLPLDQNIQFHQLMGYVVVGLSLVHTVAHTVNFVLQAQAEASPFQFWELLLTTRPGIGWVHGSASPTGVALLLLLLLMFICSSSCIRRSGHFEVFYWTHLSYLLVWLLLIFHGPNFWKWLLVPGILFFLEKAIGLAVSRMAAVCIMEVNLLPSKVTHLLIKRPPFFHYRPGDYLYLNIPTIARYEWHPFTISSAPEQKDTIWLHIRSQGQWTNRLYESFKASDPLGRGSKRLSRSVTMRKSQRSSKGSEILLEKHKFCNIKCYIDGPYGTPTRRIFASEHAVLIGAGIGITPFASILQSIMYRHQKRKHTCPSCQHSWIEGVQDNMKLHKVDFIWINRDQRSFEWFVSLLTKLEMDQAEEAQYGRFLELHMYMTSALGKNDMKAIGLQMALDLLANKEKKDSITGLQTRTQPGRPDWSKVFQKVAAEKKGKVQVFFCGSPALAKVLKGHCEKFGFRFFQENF
A short description of assay [11]: compound effects on lung adenocarcinoma cell viability – A549, calcein-AM fluorescence, 48 h, basal, profiling panel (AID 1162). Further: test concentration not given here. Conditions: higher = more signal.
The nature of assay [12]: compound effects on differentiated 3T3-L1 adipocyte viability – cell-based, 3T3-L1 adipocytes, calcein-AM fluorescence, 48 h, basal, profiling panel (AID 1163). Further: test concentration not given here. To be noted: 3T3-L1 adipocytes viability, higher = more signal.
The nature of assay [13]: compound effects on hepatocellular carcinoma cell viability – HepG2, calcein-AM fluorescence, 48 h, basal, profiling panel (AID 1164). Further: test concentration not given here. Conditions: higher = more signal.
Assay [14] is described as follows: compound effects on multiple myeloma cell viability – MM1S, calcein-AM fluorescence, 48 h, basal, profiling panel (AID 1165).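 Further: viability of MM1S multiple myeloma cells under basal unstimulated conditions; test concentration not given here.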 To be noted: higher = more signal.
Assay [15] in a line: calcein-AM signal in unstimulated myeloma cells – cell-based, calcein-AM fluorescence, 48 h, PK04 Diversity Set, profiling panel (AID 1166).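 Further: cells grown under basal conditions without added stimulus; test concentration not given here.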 Conditions: RPMI8226 myeloma viability, higher = more signal.
Assay [16] is described as follows: JC-1 mitochondrial signal, unstimulated HepG2 cells – cell-based, JC-1 fluorescence, 24 h, 100 nL compound, profiling panel (AID 1167). Further: test concentration not given here. Conditions: HepG2 mitochondrial potential, higher = more signal.
Assay [17] is described as follows: JC-1 mitochondrial signal, unstimulated adipocytes – cell-based, JC-1 fluorescence, 3T3-L1 adipocytes, 24 h, 100 nL compound, profiling panel (AID 1168). Further: test concentration not given here. Conditions: JC-1 mitochondrial fluorescence, higher = more signal, called active from +8 up or from −8 down.
The nature of assay [18]: JC-1 mitochondrial signal, unstimulated myeloma cells – cell-based, JC-1 fluorescence, RPMI8226, 24 h, 100 nL compound, profiling panel (AID 1169). Further: test concentration not given here. To be noted: JC-1 mitochondrial potential fluorescence, higher = more signal.
A short description of assay [19]: JC-1 mitochondrial signal, unstimulated MM1S myeloma – cell-based, JC-1 fluorescence, 24 h, 100 nL compound, profiling panel (AID 1170). Further: test concentration not given here. Conditions: MM1S mitochondrial potential, higher = more signal.
Assay [20] can be described thus: resazurin metabolic signal in A549 cells – cell-based, resazurin fluorescence, 24 h, PK04 Diversity Set, profiling panel (AID 1171). Further: test concentration not given here. Conditions: A549 viability, higher = more signal, called active from +8 up or from −8 down.

SMILES strings stand for the structures. Calls of active or inactive are those of the source.

Sequence of NADPH oxidase 2 (Homo sapiens) (P04839 whole entry, looked up): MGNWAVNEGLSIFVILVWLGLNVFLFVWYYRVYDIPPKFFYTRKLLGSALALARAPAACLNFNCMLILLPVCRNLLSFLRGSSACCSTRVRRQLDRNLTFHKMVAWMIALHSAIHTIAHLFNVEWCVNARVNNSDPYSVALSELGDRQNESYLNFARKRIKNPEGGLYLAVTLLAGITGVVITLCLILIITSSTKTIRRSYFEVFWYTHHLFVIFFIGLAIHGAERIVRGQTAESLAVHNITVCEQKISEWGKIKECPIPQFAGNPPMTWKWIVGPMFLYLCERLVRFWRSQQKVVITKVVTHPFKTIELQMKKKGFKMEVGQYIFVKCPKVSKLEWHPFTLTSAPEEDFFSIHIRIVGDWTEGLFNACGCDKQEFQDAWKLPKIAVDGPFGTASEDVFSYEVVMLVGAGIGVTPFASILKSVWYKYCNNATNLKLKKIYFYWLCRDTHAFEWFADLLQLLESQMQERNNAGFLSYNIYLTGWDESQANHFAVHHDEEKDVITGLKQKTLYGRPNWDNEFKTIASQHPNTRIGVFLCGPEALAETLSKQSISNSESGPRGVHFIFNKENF

Turning to `O=C1O[C@H](c2ccccc2)[C@H](c2ccccc2)N2[C@H]1[C@@H](C(=O)N1CCN(c3ncccn3)CC1)[C@]1(C(=O)Nc3ccc(C#CC4=CCCCC4)cc31)[C@H]2c1ccccc1OCCO`, the z-score in assay [1] was -0.544 (inactive); in [3] it was 1.45 (inactive); in [4] it was 0.746 (inactive); in [5] it was 0.774 (inactive); in [6], 1.03 (inactive); in assay [7], -0.187. Further, the z-score is 1.46 (inactive) in assay [8]; 0.867 (inactive) in assay [9]; 1.01 in assay [10]; -1.02 in assay [11]; 1.09 in assay [12]; -0.769 in assay [13]. The z-score in [14] was -2.23; in [15], -1.72; in assay [16] it was -0.915; in assay [17] it was 2.88 (inactive); in assay [18], -1.18; in [19], -1.01. Moreover, in assay [20], the z-score is -1.34 (inactive). Also, in assay [2], the composite z-score is 1.52.
With `COCC(=C=CC[C@H](O)c1ccccc1OCCO)CCO`, the z-score in assay [1] is 0.0257 (inactive); in assay [3], 2.69 (inactive); in assay [4], -0.0718 (inactive); in assay [5], -0.107 (inactive); in assay [6], 0.0371 (inactive); in assay [7], -0.509. Besides, the z-score was 0.281 (inactive) in assay [8]; 0.263 (inactive) in [9]; -0.397 in [10]; 0.474 in assay [11]; -0.233 in assay [12]; 0.304 in assay [13]. The z-score was -0.48 in assay [14]; -0.0001 in [15]; -0.853 in assay [16]; -0.624 (inactive) in assay [17]; -0.345 in assay [18]; -0.654 in assay [19]. The z-score in assay [20] is -0.323 (inactive). Besides, the composite z-score in assay [2] is -0.206.
As for `[N-]=[N+]=NCc1ccccc1[C@@H]1OC(c2ccc(OCCCO)cc2)=N[C@]1(CCS(=O)(=O)c1ccccc1)C(=O)N1CCCCC1`, the z-score in [1] is 0.323 (inactive); in assay [3], 22.8 (active); in assay [4], 7.3 (inactive); in [5], 1.59 (inactive); in assay [6], 1.06 (inactive); in assay [7] it was 0.34. Further, the z-score in assay [8] was 0.196 (inactive); in [9], 1.19 (inactive); in [10], 2; in assay [11] it was 1.26; in [12], -0.418; in assay [13], 1.43. The z-score is -0.504 in assay [14]; -0.0169 in assay [15]; -0.132 in [16]; -0.159 (inactive) in assay [17]; -0.653 in [18]; -1.87 in assay [19]. Also, the z-score in assay [20] was -0.182 (inactive). Further, the composite z-score in assay [2] is 0.522.
`[N-]=[N+]=Nc1ccccc1C[C@]1(C(=O)NCc2ccccc2)N=C(c2ccc(OCCCO)cc2)O[C@H]1c1ccccc1N=[N+]=[N-]`: the z-score in assay [1] is -0.107 (inactive); in assay [3], 28.1 (active); in [4], 28.7 (active); in [5], 2.76 (inactive); in assay [6], 5.76 (inactive); in assay [7] it was 0.096. The z-score in assay [8] was -1.87 (inactive); in assay [9], 0.483 (inactive); in assay [10], -0.32; in assay [11], -1.33; in [12] it was 0.0309; in assay [13], -1.2. The z-score in [14] is -2.94; in [15] it was -3.55; in assay [16], 1.58; in assay [17] it was 0.00967 (inactive); in assay [18], -1.18; in assay [19], -2.49. Moreover, the z-score in assay [20] is -1.6 (inactive). Further, in [2], the composite z-score is -0.353.
Consider `COCCCNC(=O)[C@@]1(Cc2ccccc2CN=[N+]=[N-])N=C(c2ccc(OCCCO)cc2)O[C@H]1c1ccccc1CN=[N+]=[N-]`, for which the z-score was 1.16 (inactive) in [1]; 31.4 (active) in [3]; 48.5 (active) in [4]; 2.97 (inactive) in assay [5]; 26.4 (active) in [6]; 2.88 in [7]. Also, the z-score in assay [8] was -3.05 (inactive); in assay [9], -0.796 (inactive); in [10] it was -1.91; in [11], -0.768; in assay [12], 1.56; in assay [13], -0.983. Further, the z-score in assay [14] is -2.88; in [15] it was -3.94; in [16], 1.57; in assay [17], 2.31 (inactive); in assay [18] it was -1.2; in [19], -2.64. Moreover, the z-score in assay [20] was -1.2 (inactive). The same molecule showed a composite z-score in assay [2] of 0.123.
For the molecule `CCOC(=O)C[C@H]1[C@H](OC(=O)c2cc3ccccc3oc2=O)[C@@H](NC(=O)CC(C)C)c2cc(OCCCO)ccc2N1C(=O)c1ccccc1`, the z-score in assay [1] was 2.61 (inactive); in assay [3], 0.522 (inactive); in assay [4], -1.18 (inactive); in [5], 0.71 (inactive); in [6], -2.17 (inactive); in assay [7], 1.96. Moreover, the z-score was -0.403 (inactive) in assay [8]; 0.0665 (inactive) in assay [9]; 0.622 in [10]; -0.276 in [11]; 1.52 in [12]; 0.314 in [13]. The z-score in assay [14] is 0.117; in assay [15] it was -0.0793; in assay [16], 1.14; in assay [17], 0.9 (inactive); in assay [18] it was -0.882; in [19], 0.915. The z-score in assay [20] is -1.33 (inactive). The molecule also came in with a composite z-score in assay [2] of -0.0601.
Consider `CN1C(=O)C2C=CC(C(O)c3c(F)cccc3Cl)N(NC(=O)OC(C)(C)C)C2C1=O` (stereo not given), for which the z-score is -0.963 (inactive) in assay [1]; -0.332 (inactive) in assay [3]; 0.119 (inactive) in assay [4]; -0.46 (inactive) in [5]; 0.58 (inactive) in assay [6]; -1.11 in assay [7]. The z-score in assay [8] was -1.06 (inactive); in assay [9], -0.495 (inactive); in [10], -1.03; in assay [11], -0.646; in [12], -0.204; in assay [13] it was -0.482. Also, the z-score in [14] is -0.208; in [15] it was -1.64; in assay [16], -1.25; in assay [17], -0.555 (inactive); in [18], -0.715; in assay [19], 0.925. Besides, in [20], the z-score was 0.143 (inactive). In assay [2], this molecule came in with a composite z-score of 0.343.
For `COc1ccc([C@H]2C[C@H]3C(I)=C[C@@H]2C(=O)[C@]32CO2)cc1`, the z-score is 0.794 (inactive) in assay [1]; 0.524 (inactive) in assay [3]; 0.0528 (inactive) in assay [4]; 0.255 (inactive) in assay [5]; -0.0393 (inactive) in assay [6]; 0.759 in assay [7]. Further, the z-score in [8] is -0.546 (inactive); in assay [9], -0.298 (inactive); in [10], -0.974; in assay [11], -0.87; in assay [12] it was 0.698; in assay [13] it was -0.856. Further, the z-score in assay [14] is -3.23; in assay [15], -2.81; in [16], -0.22; in [17], 0.315 (inactive); in assay [18], -0.474; in [19] it was -0.967. Further, the z-score in [20] was 0.46 (inactive). In assay [2], this molecule displayed a composite z-score of -0.28.
Turning to `CCCCC(=C=CC[C@@H](O)c1ccc(CO)o1)CCO`, the z-score in [1] was 0.702 (inactive); in assay [3], 2.3 (inactive); in [4] it was 0.631 (inactive); in assay [5], 0.399 (inactive); in [6] it was 0.208 (inactive); in assay [7] it was 0.126. In addition, the z-score in assay [8] was 2.35 (inactive); in [9] it was 1.49 (inactive); in [10] it was 1.3; in [11], 1.48; in [12], -0.186; in assay [13], 0.376. In addition, the z-score is -0.277 in [14]; 0.275 in [15]; 0.761 in assay [16]; 0.618 (inactive) in assay [17]; 0.0267 in assay [18]; 0.321 in [19]. In addition, the z-score in assay [20] is 1.28 (inactive). Also, in assay [2], the composite z-score amounted to 0.459.
